# Assay results from paper PMC8384837, “Expanding the binding specificity for RNA recognition by a PUF domain”.
# What was measured:
# Experiment in all cases: yeast three-hybrid, YBZ-1, SC-Leu-His + 0.5 mM 3-AT, 4 days
# Settings in all cases: tags: N-Gal4 AD-HA kept; label: inside an RPR1-promoter hybrid RNA with tandem MS2 sites; ssRNA
# [1] = target: T1, PUM1 PUF domain R6-CFE (Homo sapiens, UniProt Q14671 828-1176, N1043C;Y1044F;Q1047E)
# T1 sequence: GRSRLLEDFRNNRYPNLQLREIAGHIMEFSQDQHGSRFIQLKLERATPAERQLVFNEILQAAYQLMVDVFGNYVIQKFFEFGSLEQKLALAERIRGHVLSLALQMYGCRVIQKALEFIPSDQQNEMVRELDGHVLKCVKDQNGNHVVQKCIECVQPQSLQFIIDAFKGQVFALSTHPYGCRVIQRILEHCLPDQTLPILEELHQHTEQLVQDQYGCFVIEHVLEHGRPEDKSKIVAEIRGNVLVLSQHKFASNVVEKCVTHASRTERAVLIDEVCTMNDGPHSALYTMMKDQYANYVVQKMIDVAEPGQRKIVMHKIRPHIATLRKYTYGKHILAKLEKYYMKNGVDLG
# In short: (§1)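 Pumilio-1 PUF domain libraries, randomized (NNK) at the three base-contacting residues of each repeat, were co-expressed with matching RNA elements from a centromeric plasmid in strain YBZ-1 (LexA–MS2 coat fusion, HIS3 reporter). Transformants were plated on SC-Leu (input) and SC-Leu-His + 0.5 mM 3-AT (selection) for four days, and repeat regions were PCR-amplified and Illumina-sequenced. The interaction score is the log2 change in variant frequency from input to selection, with pseudocount 1 where absent.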
# [2] = target: PUM1 PUF domain R5-DRL (Homo sapiens, UniProt Q14671 828-1176, C1007D;Q1011L)
# In short: as §1
# [3] = target: PUM1 PUF domain R5-SKQ (Homo sapiens, UniProt Q14671 828-1176, C1007S;R1008K)
# In short: as §1
# [4] = target: PUM1 PUF domain R5-ERG (Homo sapiens, UniProt Q14671 828-1176, C1007E;Q1011G)
# In short: as §1
# [5] = target: PUM1 PUF domain R3-FRG (Homo sapiens, UniProt Q14671 828-1176, C935F;Q939G)
# In short: as §1
# [6] = target: PUM1 PUF domain R3-IRV (Homo sapiens, UniProt Q14671 828-1176, C935I;Q939V)
# In short: as §1
# [7] = target: PUM1 PUF domain R1-RLE (Homo sapiens, UniProt Q14671 828-1176, S863R;R864L;Q867E)
# In short: as §1
# [8] = target: PUM1 PUF domain R1-QRS (Homo sapiens, UniProt Q14671 828-1176, S863Q;Q867S)
# In short: as §1
# [9] = target: PUM1 PUF domain R5-GPR (Homo sapiens, UniProt Q14671 828-1176, C1007G;R1008P;Q1011R)
# In short: as §1
# [10] = target: PUM1 PUF domain R5-KSQ (Homo sapiens, UniProt Q14671 828-1176, C1007K;R1008S)
# In short: as §1
# [11] = target: PUM1 PUF domain R5-LHV (Homo sapiens, UniProt Q14671 828-1176, C1007L;R1008H;Q1011V)
# In short: as §1
# [12] = target: PUM1 PUF domain R5-RGR (Homo sapiens, UniProt Q14671 828-1176, C1007R;R1008G;Q1011R)
# In short: as §1
# [13] = target: PUM1 PUF domain R4-SRV (Homo sapiens, UniProt Q14671 828-1176, N971S;H972R;Q975V)
# In short: as §1
# [14] = target: PUM1 PUF domain R4-FGA (Homo sapiens, UniProt Q14671 828-1176, N971F;H972G;Q975A)
# In short: as §1
# [15] = target: PUM1 PUF domain R3-YWT (Homo sapiens, UniProt Q14671 828-1176, C935Y;R936W;Q939T)
# In short: as §1
# Chain of PUM1 PUF domain R5-GPR (Q14671 828-1176 C1007G/R1008P/Q1011R): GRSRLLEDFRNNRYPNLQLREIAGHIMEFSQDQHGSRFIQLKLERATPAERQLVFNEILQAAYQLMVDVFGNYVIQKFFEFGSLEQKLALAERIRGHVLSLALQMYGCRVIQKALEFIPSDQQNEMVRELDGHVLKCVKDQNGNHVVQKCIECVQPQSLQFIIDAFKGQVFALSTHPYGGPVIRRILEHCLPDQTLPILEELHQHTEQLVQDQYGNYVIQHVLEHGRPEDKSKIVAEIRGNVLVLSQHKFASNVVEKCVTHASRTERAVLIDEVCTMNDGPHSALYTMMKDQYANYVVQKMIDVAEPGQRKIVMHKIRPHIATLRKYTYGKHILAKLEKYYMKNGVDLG
# Chain of PUM1 PUF domain R5-ERG (Q14671 828-1176 C1007E/Q1011G): as the sequence (Q14671 828-1176 C1007G/R1008P/Q1011R) above, with G180E, P181R, R184G counted along it
# Chain of PUM1 PUF domain R1-RLE (Q14671 828-1176 S863R/R864L/Q867E): as the sequence (Q14671 828-1176 C1007G/R1008P/Q1011R) above, with S36R, R37L, Q40E, G180C, P181R, R184Q counted along it
# Chain of PUM1 PUF domain R5-DRL (Q14671 828-1176 C1007D/Q1011L): as the sequence (Q14671 828-1176 C1007G/R1008P/Q1011R) above, with G180D, P181R, R184L counted along it
# Chain of PUM1 PUF domain R5-KSQ (Q14671 828-1176 C1007K/R1008S): as the sequence (Q14671 828-1176 C1007G/R1008P/Q1011R) above, with G180K, P181S, R184Q counted along it
# Chain of PUM1 PUF domain R3-YWT (Q14671 828-1176 C935Y/R936W/Q939T): as the sequence (Q14671 828-1176 C1007G/R1008P/Q1011R) above, with C108Y, R109W, Q112T, G180C, P181R, R184Q counted along it
# Chain of PUM1 PUF domain R5-SKQ (Q14671 828-1176 C1007S/R1008K): as the sequence (Q14671 828-1176 C1007G/R1008P/Q1011R) above, with G180S, P181K, R184Q counted along it
sequence,measurement,setting,value
GGCUAGAACUAGUGGAUCCCCCGGCGCCCGGCGGCUCGAGCCCGGGUAAGUGGAAAUAGUCUGCAUGCCGCCGGGCGCCAUGCCUGCAGGUCGACUCUAGAAAACAUG,binding signal,[1],2.88 log2 enrichment (interaction score)
GGCUAGAACUAGUGGAUCCCCCGGCGCCCGGCGGCUCGAGCCCGGGUAAGUGUGAAUAGUCUGCAUGCCGCCGGGCGCCAUGCCUGCAGGUCGACUCUAGAAAACAUG,binding signal,[2],1.6 log2 enrichment (interaction score)
same,binding signal,[3],2.39 log2 enrichment (interaction score)
same,binding signal,[4],1.54 log2 enrichment (interaction score)
GGCUAGAACUAGUGGAUCCCCCGGCGCCCGGCGGCUCGAGCCCGGGUAAGUGUAAGUAGUCUGCAUGCCGCCGGGCGCCAUGCCUGCAGGUCGACUCUAGAAAACAUG,binding signal,[5],5.59 log2 enrichment (interaction score)
same,binding signal,[6],1.69 log2 enrichment (interaction score)
GGCUAGAACUAGUGGAUCCCCCGGCGCCCGGCGGCUCGAGCCCGGGUAAGUGUAAAUUGUCUGCAUGCCGCCGGGCGCCAUGCCUGCAGGUCGACUCUAGAAAACAUG,binding signal,[7],2.88 log2 enrichment (interaction score)
same,binding signal,[8],2.7 log2 enrichment (interaction score)
GGCUAGAACUAGUGGAUCCCCCGGCGCCCGGCGGCUCGAGCCCGGGUAAGUGUCAAUAGUCUGCAUGCCGCCGGGCGCCAUGCCUGCAGGUCGACUCUAGAAAACAUG,binding signal,[9],4.4 log2 enrichment (interaction score)
same,binding signal,[4],2.14 log2 enrichment (interaction score)
same,binding signal,[10],5.03 log2 enrichment (interaction score)
same,binding signal,[11],1.43 log2 enrichment (interaction score)
same,binding signal,[12],3.52 log2 enrichment (interaction score)
GGCUAGAACUAGUGGAUCCCCCGGCGCCCGGCGGCUCGAGCCCGGGUAAGUGUAUAUAGUCUGCAUGCCGCCGGGCGCCAUGCCUGCAGGUCGACUCUAGAAAACAUG,binding signal,[13],1.19 log2 enrichment (interaction score)
same,binding signal,[14],2.95 log2 enrichment (interaction score)
GGCUAGAACUAGUGGAUCCCCCGGCGCCCGGCGGCUCGAGCCCGGGUAAGUGUUAAUAGUCUGCAUGCCGCCGGGCGCCAUGCCUGCAGGUCGACUCUAGAAAACAUG,binding signal,[9],2.39 log2 enrichment (interaction score)
same,binding signal,[12],3.07 log2 enrichment (interaction score)
GGCUAGAACUAGUGGAUCCCCCGGCGCCCGGCGGCUCGAGCCCGGGUAAGUGUAAUUAGUCUGCAUGCCGCCGGGCGCCAUGCCUGCAGGUCGACUCUAGAAAACAUG,binding signal,[15],2.71 log2 enrichment (interaction score)
